Source: PubChem (several laboratories)
Hits are enriched below; roughly 7% of the tested compounds scored in any of these assays.
rCAG RNA binder: binders of r(CAG) RNA repeats, primary screen, biochemical, fluorescence | 370,000 compounds, 1.3% hits | r(CAG) RNA repeat, TO-PRO-1 dye displacement fluorescence | AID 651821, 2012 | inhibition, % at 3 µM;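 active means inhibition above the plate cutoff, the mean of all test compounds on that plate plus 3 SD, cut at about 35% in these data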;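 further: 0% = DMSO alone and 100% = 100 µM mitoxantrone as full dye displacement; higher means more dye released from RNA so lower well fluorescence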
ADAM10 inh: human ADAM10 inhibitors, primary screen, biochemical, QFRET, HTS | recombinant ADAM10, EDANS/DABCYL FRET peptide cleavage, 3 h | AID 720582, 2013 | inhibition, % at 7 µM | Disintegrin and metalloproteinase domain-containing protein 10 (Homo sapiens), O14672 | 370,000 compounds, 0.62% hits;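 active means inhibition above a per-campaign cutoff equal to the mean of compounds falling between control-based bounds plus 3 SD, cut at about 20% in these data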;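 further: 0% = DMSO wells while the 100% control is not disclosed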
Target sequence (O14672 214-748 limits assumed): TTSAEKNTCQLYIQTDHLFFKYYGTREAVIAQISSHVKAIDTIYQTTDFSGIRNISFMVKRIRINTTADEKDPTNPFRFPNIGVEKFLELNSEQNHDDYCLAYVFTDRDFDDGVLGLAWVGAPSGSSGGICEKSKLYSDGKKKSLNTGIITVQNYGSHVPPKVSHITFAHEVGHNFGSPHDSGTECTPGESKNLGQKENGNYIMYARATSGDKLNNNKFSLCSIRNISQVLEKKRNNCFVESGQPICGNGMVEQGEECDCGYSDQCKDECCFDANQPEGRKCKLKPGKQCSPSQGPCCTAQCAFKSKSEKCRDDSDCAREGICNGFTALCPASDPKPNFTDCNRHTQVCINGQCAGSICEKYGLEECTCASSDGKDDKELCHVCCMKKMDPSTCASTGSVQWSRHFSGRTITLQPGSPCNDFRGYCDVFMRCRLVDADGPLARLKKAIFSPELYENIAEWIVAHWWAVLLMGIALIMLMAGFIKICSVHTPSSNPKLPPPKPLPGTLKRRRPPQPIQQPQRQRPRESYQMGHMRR
GRIN3A LBD mod: binders of NR3A ligand-binding domain, primary screen, biophysical, differential scanning fluorimetry, uHTS. Glutamate receptor ionotropic, NMDA 3A (GRIN3A) ligand-binding domain. NR3A LBD differential scanning fluorimetry, Tm shift; 0% = protein alone, 100% = glycine-bound protein. Tm shift relative to glycine control, % at 25 µM. 340,000 compounds, 2.5% hits. AID 1259313, 2017;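 active means melting temperature shift of at least 10% of the positive control shift, at one fixed dose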
ADAM17 inh: ADAM17 inhibitors, primary screen, biochemical, QFRET; recombinant ADAM17, EDANS/DABCYL FRET peptide cleavage; Disintegrin and metalloproteinase domain-containing protein 17 (Homo sapiens), P78536; 370,000 compounds, 0.83% hits; inhibition, % at 6.95 µM; AID 720648, 2013;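 active means inhibition above the mean of compounds lying between control limits plus 3 SD, set per campaign, cut at about 8.5% in these data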;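 further: 0% = DMSO-only wells as the low control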
AHR activator: AHR activators, primary screen, cell-based, luminescence, luciferase reporter, human | AID 2796, 2010 | Aryl hydrocarbon receptor (Homo sapiens), P35869 | 320,000 compounds, 2.5% hits | activation, % at 5 µM | AHR-responsive luciferase reporter cells; in the data active means activation above about 47%;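 further: 0% = vehicle wells and 100% = reference agonist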
proKLK7 act: proKLK7 zymogen activators, primary screen, biochemical, fluorescence intensity; Kallikrein-7 (Homo sapiens), P49862; purified proKLK7, EDANS-DABCYL substrate fluorescence; 100% is mature enzyme control, 0% vehicle; activation, % at 7 µM; 370,000 compounds, 0.9% hits;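 active means activation above the mean of all tested compounds plus 3 SD, computed per campaign excluding outliers beyond control limits, cut at about 13% in these data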
rCAG bind conf: small molecules binding CAG repeat RNA – biochemical, fluorescence, confirmation | shares compounds with rCAG RNA binder | r(CAG) RNA repeat, TO-PRO-1 dye displacement fluorescence | inhibition, % at 3 µM | 4,300 compounds, 70% hits | AID 652065, 2013;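 active means inhibition above a per-plate cutoff, the mean inhibition of sample wells plus 3 SD, cut at about 35% in these data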;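 further: loss of TO-PRO-1 fluorescence as compound displaces dye from 1x1 AA loop RNA; 0% = DMSO only wells and 100% = 100 µM mitoxantrone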
DNA CAG counter: displacement of TO-PRO-1 from CAG DNA duplex, counter-screen for rCAG RNA repeat binder project, biochemical, fluorescence, TO-PRO-1 dye, d(CAG) DNA oligo; shares compounds with rCAG RNA binder; d(CAG) DNA oligo TO-PRO-1 dye displacement; 4,300 compounds, 94% hits; inhibition, % at 3 µM; AID 652068, 2013;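 active means inhibition above its plate's cutoff, the mean test-well inhibition plus 3 SD, cut at about 4.8% in these data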;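 further: 0% = DNA dye mix with DMSO and 100% = 100 µM mitoxantrone; hits displace the dye from DNA and so lower well fluorescence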
DNA CAG DR: inhibitors of DNA CAG/GTC TO-PRO-1 complex, dose response, counter-screen for rCAG RNA repeat binder project, biochemical, fluorescence, TO-PRO-1 dye; 250 compounds, 20% hits; DNA CAG/GTC duplex TO-PRO-1 dye displacement fluorescence; shares compounds with rCAG RNA binder; IC50, µM; in the data active means IC50 below about 10 µM
* hit, by the source's call; i = inactive; / = no result given.

SMILES	rCAG RNA binder	ADAM10 inh	GRIN3A LBD mod	ADAM17 inh	AHR activator	proKLK7 act	rCAG bind conf	DNA CAG counter	others
Cc1ccc(S(=O)(=O)N(CC(=O)Nc2ccccc2C(=O)O)c2ccccc2)cc1	41*	5	2	-3	5	0	34	8.4*
CCOC(=O)CC[C@@]1(C(=O)OCC)C[C@@H](CC(=O)NCc2ccc(OC)c(OC)c2)C(=O)N2CCCC=C21	1	-1	/	0	/	0	/	/
COc1ccc(/C=C2/SC(=O)N(CCC(=O)Nc3ccc(S(=O)(=O)Nc4nccs4)cc3)C2=O)cc1	84*	0	6	0	0	0	82*	49*
O=C(O)CSCC(=O)N(Cc1ccccc1)c1nc(-c2ccccc2)c(-c2ccccc2)s1	68*	15	-402	5	3	1	86*	54*
O=C(N/N=C/c1cc([N+](=O)[O-])cc([N+](=O)[O-])c1O)C(O)(c1ccccc1)c1ccccc1	68*	6	3	4	3	1	71*	30*
Cc1cccc(NC(=O)CN2C(=O)S/C(=C\c3ccc(O)c([N+](=O)[O-])c3)C2=O)c1	83*	8	1	5	1	0	57*	20*
COC(=O)CSc1nnc(-c2ccc(NS(=O)(=O)c3ccc(Cl)s3)cc2)o1	39*	0	/	0	/	0	29	5.8*
Cc1ccc(NC(=O)c2cc(NC(=O)CCC(=O)O)ccc2N2CCCCC2)cc1	11	-2	0	-1	1	0	/	/
COc1cc(C2C(C#N)=C(N)Oc3c2ccc2ccccc32)ccc1OCC(=O)Nc1cccc(C)c1 (stereo not given)	53*	3	1	2	7	-19	14	11*
COc1ccc(-c2nn(-c3ccccc3)cc2/C=C(\CC(=O)O)c2nc3ccccc3s2)cc1OC	53*	-26	-10	-13	5	-1	64*	22*
CC(C)(C)OC(=O)N1C[C@@]23C[C@H](c4cccc(F)c4)[C@@H](C[C@@H]2S1(=O)=O)O3	3	-10	/	-4	/	0	/	/
Cn1cccc1/C=C1\SC(=S)N(NC(=O)c2ccccc2O)C1=O	33	2	6	-3	2	0	/	/
COc1ccc2c(c1)C(=O)N(CCc1ccc(S(=O)(=O)NC(=O)NC3CCCCC3)cc1)C(=O)C2(C)C	38*	-79	0	-31	-2	0	53*	15*
CCc1nnc(NS(=O)(=O)c2ccc(NC(=O)c3ccc(C#N)cc3)cc2)s1	36*	6	-9	0	-1	0	21	4
O=S(=O)(c1ccc(Cl)cc1)N1CCCc2ccccc21	1	6	4	3	6	0	/	/
CC1=NN(c2nc(-c3ccc(Cl)cc3)cs2)C(=O)C1	58*	-9	19*	4	7	0	73*	39*
OC(CSc1ccccc1Cl)CN1CCN(c2ccc(F)cc2)CC1 (stereo not given)	-2	5	-8	0	-5	-1	/	/
CCOc1ccc(-n2c(SCC(=O)Nc3ccc(S(=O)(=O)Nc4cc(C)nc(C)n4)cc3)nnc2-c2ccco2)cc1	40*	5	/	0	/	0	40*	14*
COc1cccc(C(=O)NCC(=O)N/N=C/c2cn[nH]c2-c2ccccc2)c1	1	5	1	2	19	0	/	/
CCOCCOC(=O)c1[nH]c2c(c1C)C(=O)CC(c1ccc(N(C)C)cc1)C2 (stereo not given)	0	-3	-5	2	8	0	/	/
COC(=O)c1ccc(C(=O)Nc2nnc(-c3cccnc3)o2)cc1	0	0	/	-5	4	0	/	/
COc1ccc(Cl)cc1S(=O)(=O)NCc1ccncc1	-2	-3	-1	-1	2	0	/	/
C[C@@H]1CN([C@@H](C)CO)C(=O)CCCn2cc(nn2)CO[C@H]1CN(C)S(=O)(=O)c1ccccc1F	2	9	/	1	/	1	/	/
CCOc1ccc(NC(=O)CC2CC(C)(C)OC2=O)cc1 (stereo not given)	1	1	1	-3	9	0	/	/
COc1ccc(OCC(=O)Nc2ccc(C(=O)Nc3ccccc3C(=O)O)cc2)cc1	73*	5	1	0	4	0	75*	30*	DNA CAG DR=i
SMILES	rCAG RNA binder	ADAM10 inh	GRIN3A LBD mod	ADAM17 inh	AHR activator	proKLK7 act	rCAG bind conf	DNA CAG counter	others
C/C(=C/c1nc(N)n(Cc2ccccc2)c1Cc1ccccc1)Cn1[nH]c(=O)n(-c2ccccc2)c1=O	10	0	/	0	/	0	/	/
Cc1ccc(C)c(-c2cc(C(=O)NNC(=S)NCC(C)C)c3ccccc3n2)c1	45*	-66	12*	-7	6	0	67*	24*	DNA CAG DR=>30
O=C1COc2ccccc2C(c2nnnn2Cc2ccccc2)N1Cc1cccs1 (stereo not given)	3	1	/	0	/	0	/	/
COc1ccc(NC(=O)CN(c2ccc([N+](=O)[O-])cc2)S(=O)(=O)c2ccccc2)cc1	5	13	4	3	7	0	/	/
CCCOc1ccc(/C=N/NC(=S)Nc2ccccc2[N+](=O)[O-])c(O)c1	49*	7	12*	6	-1	-1	45*	20*
CNc1nc(N)c([N+](=O)[O-])c(Nc2cccc(F)c2)n1	1	-7	4	-2	16	0	/	/
Cc1nc2c(C(=O)NCCc3ccccc3)c[nH]n2c(=O)c1Cl	64*	-15	-9	-10	0	0	54*	13*
CC(C)C[C@@H]1COc2cc(Br)ccc2S(=O)(=O)N1Cc1cn(Cc2ccc(Cl)cc2)nn1	0	7	/	1	/	0	/	/
Cc1[nH]c2ccccc2c1CC(=O)Nc1ccc(Nc2cccnc2)c(-c2ccc(OC(F)(F)F)cc2)c1	11	-8	/	-2	/	-2	/	/
